Inconclusive results are not listed. Activity calls are given as the source filed them. Unless noted, calls come from the whole dose curve; as a rule, active = well fitted curve in the direction sought with a large enough effect in the repeat runs; inconclusive = weak or mixed curves; inactive = no such curve, though single readings can be large; an effect the other way counts as inactive or inconclusive.
Columns and labels:
[1] = qHTS assay to identify small molecule phospholipidosis (PLD) inducers (AID 1259344; active = well fitted curve in the direction sought with a large enough effect; an effect the other way counts as inactive or inconclusive)
Outline: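 After 4 h attachment on collagen I, HepG2 cells were dosed with compound alongside LipidTOX Red, kept 24 h at 37 C, fixed, and imaged for lamellar phospholipid pits.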

[2] = qHTS assay to identify small molecule HDAC inhibitors (AID 1259364);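 note: wild-type HCT-116 cells with endogenous class I/II HDAC activity; top concentration of the series differs between compounds; nearly all actives have a fitted effect of over 45% in size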
Outline: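 Quantitative high-throughput format: overnight-seeded HCT-116 cells got compounds for 2 hr at 37C; HDAC-Glo I/II reagent added, 30 min RT, luminescence measured.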

[3] = qHTS assay to identify small molecule HDAC inhibitors - cell viability counter screen (AID 1259365); note: series mostly up to about 92 µM; nearly all actives have a fitted effect of over 50% in size
Outline: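 HCT-116 wild-type, overnight attachment; 2hr drug exposure, 37C; CellTiter-Glo luminescent ATP readout after 30min RT.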

[4] = qHTS assay to identify small molecule agonists of the sonic hedgehog signaling (Shh) pathway - cell viability counter screen (AID 1259366); note: nearly all actives have a fitted effect of over 50% in size; note: potency is the fitted concentration of half-maximal effect
Outline: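 Compounds in DMSO were pin-transferred onto 3T3 Gli1-Luc cells that had settled 4hr; plates then stood 24hr at 37C and 5% CO2. One hour before the end, CellTiter-Fluor was added and fluorescence recorded.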

[5] = qHTS assay to identify small molecule antagonists of the sonic hedgehog signaling (Shh) pathway - cell viability counter screen (AID 1259367); note: nearly all actives have a fitted effect of over 55% in size; note: potency is the fitted concentration of half-maximal effect
Outline: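 Conditioned medium drove Shh signaling in 3T3 Gli1-Luc cells exposed to compounds at 37C and 5% CO2. Viability was determined from CellTiter-Fluor fluorescence, with reagent incubated 1 hr after 23 hr of treatment.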

[6] = qHTS assay to identify small molecule agonists of the sonic hedgehog signaling (Shh) pathway (AID 1259368; calls by dose curve;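 note: NIH/3T3-derived 3T3Gli1-Luc cells carrying a stable Gli1-driven firefly luciferase reporter; series mostly up to about 92 µM; nearly all actives have a fitted effect of over 15% in size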)
Outline: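 Quantitative high-throughput format using a Gli1-driven firefly luciferase reporter line derived from NIH/3T3 cells. After a 24 hr compound treatment at 37 C and 5% CO2, luminescence reported Gli1 response element activity.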

[7] = qHTS assay to identify small molecule agonists of the androgen receptor (AR) signaling pathway in the presence of an antagonist - cell viability counter screen (AID 1259379); note: nearly all actives have a fitted effect of over 25% in size; note: potency is the fitted concentration of half-maximal effect;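 for activity change, negative = cytotoxicity: MDA-kb2 human breast cancer cells carrying an MMTV luciferase reporter; series mostly up to about 92 µM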
Outline: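 Nilutamide-containing (3.0uM final) MDA-kb2 cultures, 3,000 cells/well, were treated with compounds across 15 concentrations. After 16 hr at 37C with no CO2, cell viability was determined by CellTiter-Fluor fluorescence in the luciferase assay wells.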

[8] = qHTS assay to identify small molecule antagonists of the sonic hedgehog signaling (Shh) pathway (AID 1259369; calls by dose curve; note: nearly all actives have a fitted effect of over 45% in size; note: potency is the fitted concentration of half-maximal effect)
Outline: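 Stable Gli1-Luc reporter NIH/3T3 clone; quantitative HTS in stimulated mode with conditioned medium. Luminescence measured after 24hr compound treatment at 37 C.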

[9] = target: Estrogen receptor beta (Homo sapiens) (UniProt Q92731); test: qHTS assay to identify small molecule agonists of the estrogen receptor beta (ER-beta) signaling pathway (AID 1259377; active = well fitted activation curve with a large enough effect in the signal ratio in the repeat runs, not every such curve was filed as active; the % refers to the signal ratio)
Outline: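 qHTS in ER-beta-UAS-bla HEK293T cells: 6 hr settling, then 16 hr compound at 37C, then LiveBLAzer substrate 2 h at RT before fluorescence reading.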

[10] = target: Estrogen receptor beta (Homo sapiens) (UniProt Q92731); test: qHTS assay to identify small molecule antagonists of the estrogen receptor beta (ER-beta) signaling pathway (AID 1259378; active = well fitted inhibition curve with a large enough effect in the signal ratio in the repeat runs, not every such curve was filed as active; the % refers to the signal ratio)
Outline: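 ER-beta-UAS-bla HEK293T (GripTite) cells in 2% charcoal-stripped FBS medium were preincubated 6 hr at 37C, dosed with compound, then stimulated with 1 nM E2 (final) for 16 hr; beta-lactamase reporter read by B/G FRET fluorescence after 2 hr substrate loading.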
% is set by controls: 0 for no effect and ±100 for the full control effect.

Sequence of Estrogen receptor beta (Homo sapiens) (Q92731 whole entry, looked up): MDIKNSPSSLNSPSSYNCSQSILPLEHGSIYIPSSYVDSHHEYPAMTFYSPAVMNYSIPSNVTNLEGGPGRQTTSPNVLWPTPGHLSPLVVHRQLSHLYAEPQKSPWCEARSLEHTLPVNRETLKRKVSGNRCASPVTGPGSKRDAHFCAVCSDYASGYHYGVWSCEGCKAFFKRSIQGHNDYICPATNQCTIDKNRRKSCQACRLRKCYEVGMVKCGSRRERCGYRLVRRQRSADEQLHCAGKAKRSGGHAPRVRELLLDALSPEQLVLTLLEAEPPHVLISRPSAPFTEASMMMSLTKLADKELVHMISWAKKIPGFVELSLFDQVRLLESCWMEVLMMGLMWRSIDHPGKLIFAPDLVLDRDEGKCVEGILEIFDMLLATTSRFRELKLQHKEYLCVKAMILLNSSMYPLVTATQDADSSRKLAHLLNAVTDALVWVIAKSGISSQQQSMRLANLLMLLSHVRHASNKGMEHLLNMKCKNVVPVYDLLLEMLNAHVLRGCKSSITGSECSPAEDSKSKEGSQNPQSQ

NC[C@H]1O[C@H](O[C@H]2[C@H](O)[C@@H](O[C@H]3O[C@H](CO)[C@@H](O)[C@H](N)[C@H]3O)[C@H](N)C[C@@H]2N)[C@H](N)C[C@@H]1O
inactive: Potency [1]

CCC(C)(C)c1ccc(CC(C)CN2C[C@@H](C)O[C@@H](C)C2)cc1 (stereo partly drawn)
inactive: Potency [1] | Potency [2] | Potency [3] | Potency [4] | Potency [5] | Potency [6] | Potency [7]

Nc1ccc(F)c([N+](=O)[O-])c1
inactive: Potency [2] | Potency [3] | Potency [4] | Potency [5] | Potency [6] | Potency [8] | outcome [9] | Potency [10] | Potency [7]

c1ccc(-c2ccc(C(c3ccccc3)n3ccnc3)cc2)cc1 (stereo not drawn)
inactive: Potency [1] | Potency [2] | Potency [3] | Potency [4] | Potency [5] | Potency [6] | Potency [7]

CC[C@H]1OC(=O)C[C@@H](O)[C@H](C)[C@@H](O[C@@H]2O[C@H](C)[C@@H](O)[C@H](N(C)C)[C@H]2O)[C@@H](CCN2C[C@H](C)C[C@H](C)C2)C[C@@H](C)C(=O)/C=C/C(C)=C/[C@@H]1CO[C@@H]1O[C@H](C)[C@@H](O)[C@@H](OC)[C@H]1OC
inactive: Potency [1]

CCCCCCCCCCCCCC(=O)OCC(COP(=O)([O-])OCC[N+](C)(C)C)OC(=O)CCCCCCCCCCCCC (stereo not drawn)
inactive: Potency [1]

O=C(N[C@H](CO)[C@H](O)c1ccc([N+](=O)[O-])cc1)C(Cl)Cl
inactive: Potency [1] | Potency [2] | Potency [3] | Potency [4] | Potency [5] | Potency [6] | Potency [8] | Potency [7]

Nc1ccc(N)c([N+](=O)[O-])c1
active: Potency [4] 27.3 µM | Potency [5] 21.7 µM | Potency [8] 8.63 µM | Potency [7] 54.5 µM
inactive: Potency [1] | Potency [2] | Potency [6]

c1ccc2occc2c1
inactive: Potency [1] | Potency [2] | Potency [4] | Potency [5] | Potency [7]

COc1cc([C@@H]2c3cc4c(cc3[C@@H](O[C@@H]3O[C@@H]5CO[C@@H](C)O[C@H]5[C@H](O)[C@H]3O)[C@H]3COC(=O)[C@H]23)OCO4)cc(OC)c1O
inactive: Potency [1] | Potency [3] | Potency [6] | outcome [9] | Potency [10] | Potency [7]
active: Potency [5] 60.4 µM

CC(=O)OCC1=C(C(=O)O)N2C(=O)[C@@H](NC(=O)Cc3ccccc3)[C@H]2SC1
inactive: Potency [1]

COc1cc(/C=C/C(=O)CC(=O)/C=C/c2ccc(O)c(OC)c2)ccc1O
inactive: Potency [1] | Potency [2]
active: Potency [4] 30.8 µM | Potency [5] 24.5 µM | Potency [8] 8.69 µM | Potency [7] 54.8 µM

CCCCCCCCCCCCCCCCCCNC(=O)OC1CCN(C(=O)OC[C@H](COC(=O)N(Cc2cccc[n+]2CC)C(=O)c2ccccc2OC)OC)CC1
active: Potency [8] 26.6 µM | Potency [7] 26.6 µM
inactive: Potency [2] | Potency [3] | Potency [4] | Potency [5] | Potency [6]

Oc1ccc(C2(c3ccc(O)c(C4CCCCC4)c3)CCCCC2)cc1C1CCCCC1
inactive: Potency [2] | Potency [3] | Potency [6]
active: Potency [4] 19.3 µM | Potency [5] 21.7 µM | Potency [8] 12.2 µM | Potency [7] 43.3 µM

CC1=CC[C@@H](C(C)(C)O)CC1
inactive: Potency [2] | Potency [3] | Potency [4] | Potency [5] | Potency [6] | Potency [8] | Potency [7]

CCNc1nc(NC(C)(C)C)nc(OC)n1
inactive: Potency [2] | Potency [3] | Potency [4] | Potency [5] | Potency [6] | outcome [9] | Potency [10] | Potency [7]

Nc1ccc2c(S(=O)(=O)O)cccc2c1S(=O)(=O)O
inactive: Potency [2] | Potency [3] | Potency [4] | Potency [5] | Potency [6] | Potency [8] | Potency [7]

C=C[Si](C)(C)Cl
inactive: activity change, negative = inhibition [2] 3.64% [at 8.39 µM] | activity change, negative = cytotoxicity [3] -0.871% [at 8.39 µM] | viability change, negative = cytotoxic [4] 9.73% [at 8.39 µM] | viability change, negative = cytotoxic [5] -1.01% [at 8.39 µM] | activity change [6] 1.18% [at 8.39 µM, hits give high values] | activity change, negative = cytotoxicity [7] -1.9% [at 8.39 µM]

CCCCCCCCCCCCS(=O)(=O)Cl
inactive: activity change, negative = inhibition [2] -0.19% [at 19 µM] | activity change, negative = cytotoxicity [3] -1.8% [at 19 µM] | viability change, negative = cytotoxic [4] -2.48% [at 19 µM] | viability change, negative = cytotoxic [5] -1.82% [at 19 µM] | activity change [6] 0.0807% [at 18.9 µM, hits give high values] | activity change, negative = inhibition [8] 18.4% [at 19 µM] | activity change, negative = cytotoxicity [7] 2.74% [at 19 µM]

C=CC(=O)OCC(Br)CBr (stereo not drawn)
inactive: Potency [2] | Potency [3] | Potency [4] | Potency [5] | Potency [6] | outcome [9] | Potency [10] | Potency [7]

CCCCCCCCc1ccc(Nc2ccc(CCCCCCCC)cc2)cc1
inactive: Potency [2] | Potency [3] | Potency [4] | Potency [5] | Potency [6] | Potency [8] | outcome [9] | Potency [7]

CC(C)=CCC[C@H](C)CC=O
inactive: Potency [2] | Potency [3] | Potency [4] | Potency [5] | Potency [6] | Potency [8] | Potency [7]

C=CC(=O)O[C@H]1C[C@@H]2CC[C@@]1(C)C2(C)C
inactive: Potency [2] | Potency [3] | Potency [4] | Potency [5] | Potency [6] | outcome [9] | Potency [10] | Potency [7]

Cc1c[nH]c(=O)[nH]c1=O
inactive: Potency [2] | Potency [3] | Potency [4] | Potency [5] | Potency [6] | Potency [8] | Potency [7]

Cc1ccc2n[nH]nc2c1
inactive: Potency [2] | Potency [3] | Potency [4] | Potency [5] | Potency [6] | Potency [8] | outcome [9] | Potency [7]

Brc1cc(Br)cc(Br)c1
inactive: Potency [2] | Potency [3] | Potency [4] | Potency [5] | Potency [6] | Potency [7]

COc1cc(C(C)C)ccc1C
inactive: activity change, negative = inhibition [2] 3.05% [at 19 µM] | activity change, negative = cytotoxicity [3] 0.521% [at 19 µM] | viability change, negative = cytotoxic [4] 0.547% [at 19 µM] | viability change, negative = cytotoxic [5] 0.176% [at 19 µM] | activity change [6] 1.1% [at 18.9 µM, hits give high values] | activity change, negative = inhibition [8] -24.4% [at 19 µM] | activity change, negative = cytotoxicity [7] 2.05% [at 19 µM]

From PubChem BioAssay (Tox21)
